Shown are actives, neighbours in structure and some others; about 0.5% of the full set was active somewhere.
phage Ecoli inh: growth loss of phage-infected E. coli, primary screen, RecBCD inhibitor project, absorbance, with phage, HTS. inhibition, % at 11.9 µM. 360,000 tested, 0.26% active; in the data active = inhibition above about 11%
AddAB inh: growth inhibition of E. coli expressing H. pylori AddAB, primary screen, AddAB inhibitor project, absorbance | inhibition, % at 11.9 µM | 330,000 tested, 0.29% active; in the data active = inhibition above about 12%;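 also: 0% = vehicle wells of infected cells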
Tat transport: E. coli Tat export inhibitors, primary screen, MC4100, TorA-mCherry reporter, fluorescence, single point | 340,000 tested, 0.036% active | inhibition, % at 10 µM | AID 488895, 2010;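 active = mean replicate inhibition at least 50% and at least half of replicates individually reaching 50%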;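 also: exported cargo escapes ClpAP degradation while cytoplasmic cargo is degraded and loses fluorescence; 0% = median of neutral control wells and 100% = median of NaSCN control wells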
E coli growth-1: E. coli growth inhibition, primary screen, OD600 | 330,000 tested, 0.21% active | AID 1053175, 2014 | OD600 absorbance (concentration not given with the values) | Escherichia coli growth, 23 h; hits give low values;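 active = OD600 absorbance below the run mean of sample wells minus 3.6 SD, in any replicate, cut at about 0.56 in these data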
E coli growth-2: E. coli V3065 growth inhibition, primary screen, counter-screen for AddAB inhibitor project, absorbance, OD600; 18 h; inhibition, % at 11.9 µM; 330,000 tested, 0.27% active;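 active = inhibition above the campaign's mean inhibition across all tested compounds plus 3 SD, cut at about 9.9% in these data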;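 also: uninfected addAB+ strain grown without phage in ampicillin broth; 0% = DMSO wells and 100% = ciprofloxacin 0.95 µg/ml wells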
RecBCD conf: growth loss of phage-infected RecBCD+ E. coli, confirmation, RecBCD inhibitor project, absorbance, E. coli V66, T4 gene 2 phage; AID 651982, 2013; inhibition, % at 11.9 µM; E. coli V66 + T4 2- phage, growth OD; 890 tested, 45% active; shares compounds with phage Ecoli inh;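 active = mean inhibition over triplicates exceeding the hit threshold derived in the original primary screen, cut at about 11% in these data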
Ecoli viability: E. coli viability inhibition, counter-screen for RecBCD inhibitor project, absorbance, high throughput; absorbance (OD) growth; inhibition, % at 11.9 µM; shares compounds with phage Ecoli inh; AID 651983, 2013; 890 tested, 29% active; in the data active = inhibition above about 20%;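 also: E. coli strain V66 grown with compound alone and no phage infection; 0% = bacteria with DMSO vehicle only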
AddAB counter: growth loss of phage-infected AddAB-carrying E. coli, confirmation, counter-screen for RecBCD inhibitor project, absorbance, E. coli V3065, T4 phage; shares compounds with phage Ecoli inh; E. coli expressing H. pylori AddAB + T4 phage, OD growth; gene 2 mutant T4, recBCD-deleted host; inhibition, % at 11.9 µM; 890 tested, 45% active;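 active = mean inhibition above the solvent-only control wells' mean plus 3 SD, cut at about 22% in these data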;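 also: higher means less bacterial growth from phage killing when AddAB is blocked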
Active calls of the source: *; . = not tested or not shown.

SMILES | phage Ecoli inh | AddAB inh | Tat transport | E coli growth-1 | E coli growth-2 | RecBCD conf | Ecoli viability | AddAB counter
CN(C)CCOc1ccc2c(c1)C(=O)C(=Cc1ncc([N+](=O)[O-])n1C)C2 | 95* | . | . | . | . | 87* | 96* | 100*
Cc1nnc(SCC2=C(C(=O)O)N3C(=O)C(NC(=O)Cn4nc(C(F)F)c(Cl)c4C)C3SC2)s1 (stereo not drawn) | 4 | -1 | 17 | 0.62 | 2 | . | . | .
Cc1cc(NC(=O)Cn2c(C)nc3ccccc3c2=O)ccc1Br | 13* | 20* | 4 | 0.76 | 19* | 12* | 17 | 17
COc1ccc(C2C=CCN(CC(C)(C)C)CC(=O)N2Cc2ccc(F)cc2)cc1 (stereo not drawn) | . | . | . | 0.68 | . | . | . | .
CC(=NNC(=S)Nc1ccccc1Cl)c1ccccn1 | 14* | . | 1 | . | . | 10 | 9 | 14
N#CC1=C(N)n2c(sc(=Cc3cccs3)c2=O)=C(C#N)C1c1cccs1 (stereo not drawn) | . | . | . | 0.71 | . | . | . | .
C/C(=N/NC(=O)c1cc2ccccc2cc1O)C1C(=O)c2ccccc2C1=O | 11* | 9 | 7 | . | 9 | 5 | 7 | 3
CCN(CC)c1ccc(C(NC(=O)C(C)C)c2ccc3cccnc3c2O)cc1 (stereo not drawn) | 21* | . | . | . | . | 8 | 9 | 16
CCN(CC)c1ccc(C=NNC(=S)NCc2ccccc2)c(O)c1 | . | . | . | 0.68 | . | . | . | .
C(=NN1CCN(c2ccccn2)CC1)c1ccccn1 | . | . | . | 0.7 | . | . | . | .
O=C(NOCc1ccccc1)OCc1ccccc1 | 3 | . | 1 | 0.68 | . | . | . | .
O=[N+]([O-])c1ccc(N2CCN(Cc3ccccc3)CC2)c2c1no[n+]2[O-] | 12* | . | . | . | . | 8 | 10 | 42*
CC(=NNC(=O)c1ccc(O)cc1)c1ccc(NC(=O)Cc2ccccc2)cc1 | . | . | . | 0.69 | . | . | . | .
CCCOc1ccc(-c2c(C(=O)NN=C(C)c3ccco3)nnn2-c2nonc2N)cc1 | . | . | . | 0.67 | . | . | . | .
O=C(Cc1ccc([N+](=O)[O-])cc1)NCc1cccnc1 | 0 | 4 | -18 | 0.61 | -4 | . | . | .
COC(=O)N1C(C)C=C[C@]1(Cc1ccccc1)C(=O)O (stereo partly drawn) | . | . | . | 0.68 | . | . | . | .
CC(=NNc1nc2ccc(Cl)cc2o1)c1ccccc1 | . | . | . | 0.66 | . | . | . | .
CCCC(=O)NC(c1cccc([N+](=O)[O-])c1)c1ccc2cccnc2c1O (stereo not drawn) | 23* | . | . | . | . | 16* | 20* | 26*
CCCCCCCCCC[n+]1cccc2c3ccccc3ccc21 | 12* | . | -7 | 0.13* | . | 2 | 3 | 6
O=C(COc1ccccc1)NN=Cc1ccc([N+](=O)[O-])o1 | . | . | . | 0.55 | . | . | . | .
Cc1cc(NC(c2cccnc2)c2ccc3cccnc3c2O)no1 (stereo not drawn) | 13* | 10 | 1 | 0.62 | 9 | 2 | 5 | 7
O=[N+]([O-])c1ccc(/C=N/N=C/c2ccc([N+](=O)[O-])o2)o1 | 8 | . | -2 | . | . | . | . | .
Oc1ccc(/C=N/NC(=S)Nc2cccnc2)c(O)c1O | 15* | . | 2 | . | . | 11* | 12 | 32*
CCn1cc(C(=O)NCCC(=O)OC)c(=O)c2cc3c(cc21)OCO3 | 2 | 0 | -1 | 0.68 | 0 | . | . | .
O=C(O)c1cn(C2CCCCC2)c2ccccc2c1=O | 1 | 0 | 2 | 0.65 | 1 | . | . | .
SMILES | phage Ecoli inh | AddAB inh | Tat transport | E coli growth-1 | E coli growth-2 | RecBCD conf | Ecoli viability | AddAB counter
Cc1[nH]nc(-c2cccnc2)c1N=NN(C)C | 99* | . | 142* | . | . | 103* | 104* | 102*
O=c1ncccn1C1OC(CO)C(O)C1O (stereo not drawn) | 96* | . | . | . | . | 93* | 101* | 98*
Oc1c(I)cc(I)c2cccnc12 | 23* | -1 | -4 | 0.43* | 1 | 26* | 30* | 25*
COc1cc(C=NNC(=O)c2cccc(S(=O)(=O)N3CCCC3)c2)cc(OC)c1O | . | . | . | 0.67 | . | . | . | .
CCn1cc(C(=O)O)c(=O)c2cc(F)c(N3CCNCC3)nc21 | 102* | . | 62* | 0.059* | . | 102* | 103* | 102*
S=C(NCc1ccc(Cl)cc1)Nc1ccccc1 | 5 | 0 | -10 | 0.67 | 0 | . | . | .
O=C1c2cc(Cl)ccc2-c2c(O)cc(Cl)cc21 | 13* | . | 2 | 0.57 | . | 10 | 12 | 6
O=[N+]([O-])c1ccc(C=NN2CCNC2=S)o1 | 101* | . | . | . | . | 101* | 102* | 101*
Fc1ccc(NC(=S)NCc2ccccc2)cc1 | 3 | 2 | 14 | 0.65 | 1 | . | . | .
CCCC(=O)NC(c1ccc(OC)c(OC)c1)c1cc(Cl)c2cccnc2c1O (stereo not drawn) | 14* | 8 | -5 | 0.66 | 11* | 10 | 13 | 19
COc1cccc(-c2cnc(C(O)c3cc(C)cc(C)c3)[nH]2)c1 (stereo not drawn) | 13* | . | . | . | . | 10 | 15 | 8
CC(=NNC(=O)c1ccc(-n2cnnn2)cc1)c1ccc(C)cc1 | . | . | . | 0.71 | . | . | . | .
O=C(Nc1cccc(Cl)c1)c1cccc(Oc2ccc([N+](=O)[O-])cc2Cl)c1 | 4 | 2 | -2 | 0.72 | 2 | . | . | .
Cn1nnnc1SCc1ccc(F)cc1 | 20* | 1 | -1 | 0.66 | -1 | 0 | 0 | -1
COc1ccc(C(=O)COc2ncnc3cc(Cl)ccc23)cc1 | 98* | 1 | 10 | 0.7 | 2 | -5 | -5 | 0
CCCCC(=O)NC(c1cccc([N+](=O)[O-])c1)c1ccc2cccnc2c1O (stereo not drawn) | 19* | . | 2 | 0.59 | . | 16* | 18 | 25*
Nc1nonc1-n1nnc(C(=O)NN=Cc2ccccc2Br)c1CN1CCCC1 | . | . | . | 0.7 | . | . | . | .
Nc1ccc(Cn2ccc3c4c(N)nc(N)nc4ccc32)cc1 | 100* | . | 17 | . | . | 103* | 105* | 105*
O=C(NNC(=O)c1ccc2c(c1)OCO2)NC12CC3CC(CC(C3)C1)C2 | 13* | 9 | 4 | 0.69 | 6 | 3 | 2 | 3
O=S(=O)(c1ccc(Cl)cc1)N1CCN(Cc2ccc(O)c3ncccc23)CC1 | 17* | 8 | 1 | 0.7 | 9 | 6 | 11 | 14

Compound activity (PubChem BioAssay)
